Potency and affinity values are given separately. Values without a mark were called inactive.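 How the source made its calls: active means in all runs, an absorbance decrease of 25% or more of the average positive control decrease; inconclusive means runs conflict, with both active and inactive results; inactive means all runs inactive, opposite-direction effects included.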
biological target: Protein disulfide-isomerase A6 (Homo sapiens) (UniProt Q15084); assay: reduced insulin turbidity driven by ERp5 (PDIA6) – biochemical, absorbance 650 nm, cherry-picked samples, dose response (AID 720566); conditions: Recombinant ERp5 insulin aggregation; series mostly up to 35 µM; activity change, negative = inhibition: at the top concentration
Sequence (Q15084 whole entry, looked up): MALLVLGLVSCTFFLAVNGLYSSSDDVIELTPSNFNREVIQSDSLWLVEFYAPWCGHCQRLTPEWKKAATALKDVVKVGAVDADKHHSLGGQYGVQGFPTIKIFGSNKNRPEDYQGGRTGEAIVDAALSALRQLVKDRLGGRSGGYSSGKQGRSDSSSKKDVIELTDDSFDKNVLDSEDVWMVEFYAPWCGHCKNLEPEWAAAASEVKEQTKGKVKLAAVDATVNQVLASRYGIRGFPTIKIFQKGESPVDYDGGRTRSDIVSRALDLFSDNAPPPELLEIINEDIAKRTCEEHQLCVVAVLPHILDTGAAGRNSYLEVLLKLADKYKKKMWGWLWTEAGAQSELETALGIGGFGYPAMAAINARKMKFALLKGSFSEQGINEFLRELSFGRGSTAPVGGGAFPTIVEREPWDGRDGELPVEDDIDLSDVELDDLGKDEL

| SMILES | activity change, negative = inhibition |
| --- | --- |
| COc1ccc(NC(=O)N(C)C[C@H]2Oc3ccc(NS(=O)(=O)c4ccccc4)cc3C(=O)N([C@@H](C)CO)C[C@@H]2C)cc1 | 3.91% |
| C[C@H](CO)N1C[C@H](C)[C@H](CN(C)Cc2cncnc2)Oc2ncc(-c3cccc(C#N)c3)cc2C1=O | 1.45% |
| C[C@@H]1CN([C@H](C)CO)S(=O)(=O)c2ccc(-c3ccc(F)cc3)cc2O[C@@H]1CN(C)CC1CC1 | 8.97% |
| COc1ccccc1CN(C)c1ccc(S(=O)(=O)N2CCN(C)CC2)cn1 | -5.32% |
| CN(CC(=O)Nc1ccc(F)cc1)CC(=O)NC1CCCCC1 | 9.17% |
| C[C@@H]1CN([C@H](C)CO)C(=O)Cc2cc(NC(=O)Nc3cccc4ccccc34)ccc2O[C@@H]1CN(C)Cc1ccc(C(F)(F)F)cc1 | 5.59% |
| C[C@H]1CN([C@@H](C)CO)C(=O)CCCn2cc(nn2)CO[C@@H]1CN(C)Cc1cccc(C(F)(F)F)c1 | 1.68% |
| CCCN(C)C[C@@H]1Oc2cc(-c3ccc(F)cc3)ccc2S(=O)(=O)N([C@@H](C)CO)C[C@@H]1C | 4.34% |
| C[C@@H]1CN([C@H](C)CO)C(=O)Cc2cc(NS(=O)(=O)c3ccc(F)cc3)ccc2O[C@@H]1CN(C)S(=O)(=O)c1cn(C)cn1 | -5.88% |
| Cc1cc(C(=O)Nc2cccc3c2O[C@@H](CN(C)S(=O)(=O)c2ccc(Cl)cc2)[C@@H](C)CN([C@@H](C)CO)C3=O)n(C)n1 | -9.16% |
| CCC1(CC)NC(=O)N(CC(=O)OC(C)C(=O)Nc2ccc(NC(C)=O)cc2)C1=O (configuration not stated) | 8.27% |
| C[C@@H]1CN([C@@H](C)CO)C(=O)Cc2cc(NS(=O)(=O)c3cccs3)ccc2O[C@H]1CN(C)C(=O)Nc1ccc(C(F)(F)F)cc1 | 6.89% |
| Cc1noc(C)c1NC(=O)Nc1ccc2c(c1)C(=O)N([C@H](C)CO)C[C@@H](C)[C@@H](CN(C)C(=O)Nc1ccc(F)cc1)O2 | 0.559% |
| O=C(COC(=O)CCc1nc2ccccc2c(=O)[nH]1)Nc1c(Cl)cccc1C(F)(F)F | 13.4% |
| Cc1ccc(NC(=O)COc2ccccc2)c(NC(=O)c2ccco2)c1 | 2.38% |
| COc1ccc2c3c([nH]c2c1)[C@H](CO)N(C(=O)NC(C)C)CC31CN(C(=O)C2CCCC2)C1 | -3.95% |
| CC(C)(C)c1cc(NC(=O)c2ccco2)no1 | 8.27% |
| O=C(C[C@H]1C[C@H]2c3cc(NC(=O)CC4CC4)ccc3O[C@H]2[C@@H](CO)O1)NCc1ccc(-c2ccccc2)cc1 | -10.3% [at 30 µM] |
| COC(=O)C[C@@H]1C[C@@H]2c3cc(NC(=O)Cc4ccncc4)ccc3O[C@@H]2[C@H](CO)O1 | 0.675% |
| Cc1noc(C)c1NC(=O)N(C)C[C@H]1Oc2ccc(NC(=O)c3ccncc3)cc2C(=O)N([C@H](C)CO)C[C@@H]1C | -1.12% |
| O=C(NNC(=O)c1ccc2ccccc2c1)Nc1ccc(F)cc1 | -2.38% |
| C[C@@H]1CN([C@@H](C)CO)C(=O)c2cc(NS(=O)(=O)c3ccccc3)ccc2O[C@H]1CN(C)C(=O)Nc1ccc2c(c1)OCO2 | 3.54% [at 30 µM] |

From PubChem BioAssay AID720566 (Broad Institute, 2013)
